# Inconclusive results are not listed. Calls of active or inactive are those of the source. Rule for the calls, unless noted: active = hit-call score of the fitted dose curve at least 0.9, where 1 is the maximum; inactive = score below 0.9.
# Experiments:
# [1] = read-out: E-selectin (Homo sapiens) (UniProt P16581); assay: BSK_SAg_Eselectin: BioMAP Diversity Plus: SAg Assay for Eselectin Biomarker Activity (AID 2283091); conditions: primary human HUVEC with PBMC; actives raise or lower the signal
# Outline: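 Endpoint values derive from bidirectional fitting relative to DMSO, using ELISA-measured E-selectin in a human vascular co-culture (umbilical vein endothelium plus PBMC) sampled 24 h after dosing.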
# [2] = read-out: Monokine induced gamma interferon (MIG), CXCL9 (gene 4283); assay: BSK_SAg_MIG: BioMAP Diversity Plus: SAg Assay for Monokine induced gamma interferon (MIG) Biomarker Activity (AID 2283092); conditions: primary human HUVEC with PBMC; actives raise or lower the signal
# Outline: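 Endothelial cells and PBMC were co-cultured, exposed to test chemicals, and sampled 24 h later. MIG was measured by ELISA, and responses were fitted in both directions relative to DMSO.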
# [3] = BSK_SAg_PBMCCytotoxicity: PBMC Cytotoxicity Assessment in the BioMAP Diversity Plus: SAg Assay (AID 2283093); conditions: primary human HUVEC with PBMC;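 note: PBMC viability measured as Alamar Blue reduction fluorescence at 546/580 nm; fitted both ways against DMSO so a hit may be loss or gain of signal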;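 for AC50: PBMC superantigen activated with SEB plus TSST-1 one hour after compound addition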
# Outline: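 Compound added to 75,000 PBMC/well for 1 h; SEB and TSST-1 then added at 20 ng/mL final each; 90 h incubation; Alamar Blue 6 h; read 546/580 nm ex/em. Activity fitted bidirectionally relative to DMSO baseline.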
# [4] = BSK_SAg_SRB: Viability Assessment in the BioMAP Diversity Plus: SAg Assay (AID 2283096); conditions: primary human HUVEC with PBMC;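 note: cells read one day after compound addition; hits may be either gain or loss of signal compared with DMSO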
# Outline: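 Total protein by sulforhodamine B staining, 24 h after dosing, in HUVEC–PBMC co-culture; DMSO-referenced bidirectional fitting.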
# [5] = biological target: human Dual Specificity Protein Phosphatase 3 (DUSP3), DUSP3 (gene 1845) (UniProt P51452); assay: NVS_ENZ_hDUSP3: NovaScreen (NVS) Enzymatic Assay for human Dual Specificity Protein Phosphatase 3 (DUSP3) (AID 2283152; active = hit-call score of the fitted dose curve at least 0.9, where 1 is the maximum;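 note: phosphatase activity of recombinant human DUSP3 on a fluorogenic substrate without cells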)
# Sequence of human Dual Specificity Protein Phosphatase 3 (DUSP3), DUSP3 (gene 1845) (P51452 whole entry, looked up): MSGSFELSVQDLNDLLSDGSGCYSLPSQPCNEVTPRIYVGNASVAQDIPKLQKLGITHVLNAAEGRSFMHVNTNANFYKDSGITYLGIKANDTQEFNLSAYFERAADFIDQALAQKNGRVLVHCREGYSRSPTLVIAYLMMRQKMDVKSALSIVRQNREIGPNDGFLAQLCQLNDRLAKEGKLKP
# Outline: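 Cell-free assay with recombinant human DUSP3 and fluorogenic substrate, read by fluorescence intensity. Primary screen ran duplicate at 25 uM; actives followed up in concentration series; loss of signal versus DMSO scored.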
# [6] = biological target: human Ephrin type-A Receptor 1 (EphA1), EPHA1 (gene 2041) (UniProt P21709); assay: NVS_ENZ_hEphA1: NovaScreen (NVS) Enzymatic Assay for human Ephrin type-A Receptor 1 (EphA1) (AID 2283158; active = hit-call score of the fitted dose curve at least 0.9, where 1 is the maximum;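 note: activity is signal loss versus DMSO meaning EphA1 kinase inhibition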)
# Sequence of human Ephrin type-A Receptor 1 (EphA1), EPHA1 (gene 2041) (P21709 whole entry, looked up): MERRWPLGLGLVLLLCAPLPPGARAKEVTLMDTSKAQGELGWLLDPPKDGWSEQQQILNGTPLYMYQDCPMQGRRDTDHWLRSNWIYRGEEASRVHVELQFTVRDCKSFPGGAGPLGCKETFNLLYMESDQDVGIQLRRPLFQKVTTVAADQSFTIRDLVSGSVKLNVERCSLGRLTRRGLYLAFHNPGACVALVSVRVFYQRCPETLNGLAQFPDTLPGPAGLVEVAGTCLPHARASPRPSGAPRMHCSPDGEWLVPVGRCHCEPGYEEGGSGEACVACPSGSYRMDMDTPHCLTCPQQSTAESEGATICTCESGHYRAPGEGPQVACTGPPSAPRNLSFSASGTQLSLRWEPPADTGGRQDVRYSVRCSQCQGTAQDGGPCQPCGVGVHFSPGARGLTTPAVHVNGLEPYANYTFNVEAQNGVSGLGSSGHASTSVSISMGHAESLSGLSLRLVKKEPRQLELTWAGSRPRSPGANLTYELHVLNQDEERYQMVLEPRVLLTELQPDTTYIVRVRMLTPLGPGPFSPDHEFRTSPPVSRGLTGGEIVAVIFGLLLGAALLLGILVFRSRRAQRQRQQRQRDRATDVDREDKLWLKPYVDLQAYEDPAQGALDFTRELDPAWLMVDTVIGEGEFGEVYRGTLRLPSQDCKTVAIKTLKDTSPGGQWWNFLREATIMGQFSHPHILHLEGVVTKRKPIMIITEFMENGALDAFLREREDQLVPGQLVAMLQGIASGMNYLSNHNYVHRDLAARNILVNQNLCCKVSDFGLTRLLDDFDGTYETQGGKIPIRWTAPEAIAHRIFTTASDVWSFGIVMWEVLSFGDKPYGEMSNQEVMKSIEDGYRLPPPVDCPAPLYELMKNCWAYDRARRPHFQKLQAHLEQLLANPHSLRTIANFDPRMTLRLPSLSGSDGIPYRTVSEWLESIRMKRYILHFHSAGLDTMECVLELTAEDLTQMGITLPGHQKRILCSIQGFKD
# Outline: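 Here the EphA1 protein is recombinant and the substrate fluorescent, with electrophoretic separation before fluorescence detection at 1 hour. Signal loss against DMSO defines activity; plate controls included; follow-up concentration series reach 50 uM.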
# [7] = biological target: human Phosphodiesterase 10 (PDE10), PDE10A (gene 10846) (UniProt Q9Y233); assay: NVS_ENZ_hPDE10: NovaScreen (NVS) Enzymatic Assay for human Phosphodiesterase 10 (PDE10) (AID 2283195; active = hit-call score of the fitted dose curve at least 0.9, where 1 is the maximum)
# Sequence of human Phosphodiesterase 10 (PDE10), PDE10A (gene 10846) (Q9Y233 whole entry, looked up): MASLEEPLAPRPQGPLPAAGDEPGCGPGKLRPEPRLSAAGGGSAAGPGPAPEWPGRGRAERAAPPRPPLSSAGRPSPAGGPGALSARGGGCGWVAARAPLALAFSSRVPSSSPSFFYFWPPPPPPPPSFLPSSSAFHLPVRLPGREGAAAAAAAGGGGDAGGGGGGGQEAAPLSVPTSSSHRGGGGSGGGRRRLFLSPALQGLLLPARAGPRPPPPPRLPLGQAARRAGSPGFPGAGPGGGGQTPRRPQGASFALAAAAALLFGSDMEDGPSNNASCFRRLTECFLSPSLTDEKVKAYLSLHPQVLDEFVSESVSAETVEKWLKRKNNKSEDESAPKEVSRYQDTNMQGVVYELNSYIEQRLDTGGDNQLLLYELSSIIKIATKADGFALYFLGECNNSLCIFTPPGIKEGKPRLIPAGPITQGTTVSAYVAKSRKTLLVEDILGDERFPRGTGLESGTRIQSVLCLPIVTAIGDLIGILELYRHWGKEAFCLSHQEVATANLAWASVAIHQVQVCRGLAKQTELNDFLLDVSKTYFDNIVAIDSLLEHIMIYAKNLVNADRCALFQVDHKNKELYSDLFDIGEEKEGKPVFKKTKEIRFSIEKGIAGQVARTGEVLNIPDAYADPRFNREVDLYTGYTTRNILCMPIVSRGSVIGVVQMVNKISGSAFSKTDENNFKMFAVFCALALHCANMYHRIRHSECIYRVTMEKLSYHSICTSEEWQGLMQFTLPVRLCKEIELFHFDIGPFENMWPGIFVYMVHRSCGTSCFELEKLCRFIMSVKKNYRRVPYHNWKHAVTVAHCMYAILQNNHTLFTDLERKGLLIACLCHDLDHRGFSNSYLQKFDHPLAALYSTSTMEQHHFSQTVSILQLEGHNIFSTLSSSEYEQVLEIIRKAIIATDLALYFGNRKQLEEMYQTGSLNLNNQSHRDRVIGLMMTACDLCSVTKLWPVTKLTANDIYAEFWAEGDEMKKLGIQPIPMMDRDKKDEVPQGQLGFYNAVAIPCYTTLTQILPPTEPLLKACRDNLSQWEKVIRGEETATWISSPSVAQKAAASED
# Outline: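 PDE10A, cell-free; 1 h incubation; fluorescence intensity + electrophoretic mobility shift separating substrate/product; DMSO = baseline; 25 uM duplicate primary, CRC up to 50 uM.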
# [8] = biological target: human Phosphoinositide 3-kinase alpha (PI3Ka), PIK3CA (gene 5290) (UniProt P42336); assay: NVS_ENZ_hPI3Ka: NovaScreen (NVS) Enzymatic Assay for human Phosphoinositide 3-kinase alpha (PI3Ka) (AID 2283196; active = hit-call score of the fitted dose curve at least 0.9, where 1 is the maximum)
# Sequence of human Phosphoinositide 3-kinase alpha (PI3Ka), PIK3CA (gene 5290) (P42336 whole entry, looked up): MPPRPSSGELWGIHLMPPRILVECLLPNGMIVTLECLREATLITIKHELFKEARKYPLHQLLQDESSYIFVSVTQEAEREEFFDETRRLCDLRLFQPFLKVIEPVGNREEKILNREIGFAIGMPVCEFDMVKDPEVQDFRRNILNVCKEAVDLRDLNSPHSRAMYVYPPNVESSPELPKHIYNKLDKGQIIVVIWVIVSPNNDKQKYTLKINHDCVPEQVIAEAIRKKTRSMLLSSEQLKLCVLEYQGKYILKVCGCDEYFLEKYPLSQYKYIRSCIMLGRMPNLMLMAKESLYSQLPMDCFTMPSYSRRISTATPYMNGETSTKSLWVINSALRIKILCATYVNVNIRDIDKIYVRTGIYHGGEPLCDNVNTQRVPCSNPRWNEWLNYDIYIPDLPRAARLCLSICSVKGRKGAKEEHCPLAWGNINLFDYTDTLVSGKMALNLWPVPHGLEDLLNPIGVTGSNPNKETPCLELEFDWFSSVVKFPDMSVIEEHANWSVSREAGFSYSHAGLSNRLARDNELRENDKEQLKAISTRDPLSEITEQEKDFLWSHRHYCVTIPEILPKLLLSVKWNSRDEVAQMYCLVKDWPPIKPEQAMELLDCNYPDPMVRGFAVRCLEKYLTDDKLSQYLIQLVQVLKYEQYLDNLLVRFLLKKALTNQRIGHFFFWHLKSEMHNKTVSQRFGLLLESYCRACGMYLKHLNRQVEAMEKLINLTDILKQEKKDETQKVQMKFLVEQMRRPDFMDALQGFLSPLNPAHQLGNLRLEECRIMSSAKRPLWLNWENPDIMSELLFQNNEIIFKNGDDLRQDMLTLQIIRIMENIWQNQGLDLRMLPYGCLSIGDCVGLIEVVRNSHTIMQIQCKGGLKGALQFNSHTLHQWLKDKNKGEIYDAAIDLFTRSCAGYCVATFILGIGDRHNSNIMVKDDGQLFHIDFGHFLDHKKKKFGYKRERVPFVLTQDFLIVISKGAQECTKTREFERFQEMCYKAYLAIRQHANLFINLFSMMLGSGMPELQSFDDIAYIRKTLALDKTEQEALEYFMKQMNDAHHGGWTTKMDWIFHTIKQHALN
# Outline: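 Fluorescence/mobility-shift readout of substrate conversion by recombinant enzyme, 1 h post-dosing. Primary screen in duplicate at 25 uM; actives (e.g. ≥30% inhibition) retested in singleton concentration-response, top concentration 50 uM.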
# [9] = biological target: human CYP19A1, CYP19A1 (gene 1588) (UniProt P11511); assay: NVS_ADME_hCYP19A1: NovaScreen (NVS) CYP450-related Enzyme Activity (ADME) Assay for human CYP19A1 (AID 2283098; active = hit-call score of the fitted dose curve at least 0.9, where 1 is the maximum;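 note: potency for inhibitors seen as loss of fluorescent enzyme signal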)
# Sequence of human CYP19A1, CYP19A1 (gene 1588) (P11511 whole entry, looked up): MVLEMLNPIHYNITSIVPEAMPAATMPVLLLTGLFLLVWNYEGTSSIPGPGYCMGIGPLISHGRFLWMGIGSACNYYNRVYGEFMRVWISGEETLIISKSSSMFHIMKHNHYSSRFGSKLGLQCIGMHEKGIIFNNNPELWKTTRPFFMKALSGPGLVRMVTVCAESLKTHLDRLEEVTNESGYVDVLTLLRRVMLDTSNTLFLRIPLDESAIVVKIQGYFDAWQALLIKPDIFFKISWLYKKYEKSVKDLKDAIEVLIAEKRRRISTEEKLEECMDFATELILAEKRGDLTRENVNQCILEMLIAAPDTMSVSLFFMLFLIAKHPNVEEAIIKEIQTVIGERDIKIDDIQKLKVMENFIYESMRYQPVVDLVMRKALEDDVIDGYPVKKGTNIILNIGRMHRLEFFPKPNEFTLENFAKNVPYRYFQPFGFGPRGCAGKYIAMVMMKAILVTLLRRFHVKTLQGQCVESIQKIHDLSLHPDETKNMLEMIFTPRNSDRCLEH
# Outline: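 Biochem, cell-free; recombinant enzyme + specific substrate; fluorescence intensity at 0.5 h post-dose; 10 uM duplicate primary, conc. series for actives; acetonitrile = negative control/baseline; positive and negative controls on every plate.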
# [10] = biological target: human Matrix Metalloproteinase-9 (MMP9), MMP9 (gene 4318) (UniProt P14780); assay: NVS_ENZ_hMMP9: NovaScreen (NVS) Enzymatic Assay for human Matrix Metalloproteinase-9 (MMP9) (AID 2283190; active = hit-call score of the fitted dose curve at least 0.9, where 1 is the maximum;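 note: cell-free recombinant MMP9 protease activity read by fluorescent substrate signal; active means inhibition seen as loss of fluorescence signal versus DMSO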)
# Outline: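 Extracted enzyme, fluorescent substrate, 1 h post-dose read. Single conc 25 uM in duplicate, then concentration series for actives. Activity = signal loss relative to DMSO negative control.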
# Sequence of E-selectin (Homo sapiens) (P16581 whole entry, looked up): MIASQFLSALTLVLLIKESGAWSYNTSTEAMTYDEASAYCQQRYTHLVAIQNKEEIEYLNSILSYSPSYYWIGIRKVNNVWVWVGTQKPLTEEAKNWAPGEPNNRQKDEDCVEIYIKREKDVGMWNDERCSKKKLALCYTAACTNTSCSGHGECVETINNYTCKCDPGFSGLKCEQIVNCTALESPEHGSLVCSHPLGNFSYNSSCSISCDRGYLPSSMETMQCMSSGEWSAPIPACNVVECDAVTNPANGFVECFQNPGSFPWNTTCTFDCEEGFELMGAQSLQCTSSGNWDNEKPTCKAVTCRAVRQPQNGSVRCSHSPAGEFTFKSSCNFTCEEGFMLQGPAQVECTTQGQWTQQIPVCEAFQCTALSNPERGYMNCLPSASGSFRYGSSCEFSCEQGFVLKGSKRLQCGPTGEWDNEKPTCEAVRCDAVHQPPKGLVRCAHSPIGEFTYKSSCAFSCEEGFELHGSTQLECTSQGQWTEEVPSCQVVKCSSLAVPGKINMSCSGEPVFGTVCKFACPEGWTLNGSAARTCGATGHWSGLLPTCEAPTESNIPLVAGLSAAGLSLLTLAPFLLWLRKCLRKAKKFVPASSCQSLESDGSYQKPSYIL
structure (smiles),measurement,setting,value
O=C1CCCCCCCCCCCCCCO1,outcome,[1],inactive
same,outcome,[2],inactive
same,AC50,[3],11.7 µM (active)
same,outcome,[4],inactive
S=C(S)NCCNC(=S)S,AC50,[5],0.161 µM (active)
CC(=O)Nc1ccccc1O,outcome,[1],inactive
same,outcome,[2],inactive
same,outcome,[3],inactive
same,outcome,[4],inactive
CC1CCC2CC1C2(C)C (stereo unspecified),AC50,[6],21.3 µM (active)
same,outcome,[7],inactive
same,AC50,[8],1.82 µM (active)
CCCCCCCCCCCCCCCC(=O)OC[C@H](O)[C@H]1OC(=O)C(O)=C1O,AC50,[9],2.33 µM (active)
CCCCO,outcome,[6],inactive
Nc1cc([N+](=O)[O-])ccc1Cl,outcome,[1],inactive
same,outcome,[2],inactive
same,outcome,[3],inactive
same,outcome,[4],inactive
same,outcome,[7],inactive
CC(C)[C@H]1CC[C@@H](C)CC1=O,outcome,[6],inactive
Cc1ccc2ccccc2n1,outcome,[6],inactive
same,AC50,[7],9.74 µM (active)
Cc1c(Cl)c(=O)oc2cc(O)ccc12,AC50,[7],0.582 µM (active)
CCCCC(CC)COCCC#N (stereo unspecified),outcome,[1],inactive
same,outcome,[2],inactive
same,outcome,[3],inactive
same,outcome,[4],inactive
same,outcome,[7],inactive
same,outcome,[8],inactive
CC(=O)OCc1ccc2c(c1)OCO2,AC50,[6],8.23 µM (active)
same,outcome,[7],inactive
CC(C)(COC(=O)c1ccccc1)COC(=O)c1ccccc1,AC50,[1],28.8 µM (active)
same,outcome,[2],inactive
same,outcome,[3],inactive
same,outcome,[4],inactive
CC(CCO)CCCC(C)(C)O (stereo unspecified),outcome,[6],inactive
CNC[C@H](O)c1cccc(O)c1,outcome,[1],inactive
same,outcome,[2],inactive
same,outcome,[3],inactive
same,outcome,[4],inactive
same,AC50,[10],10.6 µM (active)

# From PubChem BioAssay (EPA / NIEHS)
